KDM5B inhibitor = blocks human KDM5B histone demethylase activity | Q9UGL1 | KDM5B demethylase, FDH-coupled NADH fluorescence (FDH is formaldehyde dehydrogenase) | Potency, µM (top dose mostly 57.7 µM), usual class: inhibitors | actives 2.6% (n = 220,000) | AID 1347165; active = well fitted inhibition curve with a large enough effect; inconclusive = small, poorly fitted or top-dose-only effect; inactive = no such curve, though single readings can be large or run the other way; also: potency is read from the fitted curve at half-maximal effect; 0% is about no effect; nearly all actives have a fitted effect of over 70% in size
Target sequence (Q9UGL1 whole entry, looked up): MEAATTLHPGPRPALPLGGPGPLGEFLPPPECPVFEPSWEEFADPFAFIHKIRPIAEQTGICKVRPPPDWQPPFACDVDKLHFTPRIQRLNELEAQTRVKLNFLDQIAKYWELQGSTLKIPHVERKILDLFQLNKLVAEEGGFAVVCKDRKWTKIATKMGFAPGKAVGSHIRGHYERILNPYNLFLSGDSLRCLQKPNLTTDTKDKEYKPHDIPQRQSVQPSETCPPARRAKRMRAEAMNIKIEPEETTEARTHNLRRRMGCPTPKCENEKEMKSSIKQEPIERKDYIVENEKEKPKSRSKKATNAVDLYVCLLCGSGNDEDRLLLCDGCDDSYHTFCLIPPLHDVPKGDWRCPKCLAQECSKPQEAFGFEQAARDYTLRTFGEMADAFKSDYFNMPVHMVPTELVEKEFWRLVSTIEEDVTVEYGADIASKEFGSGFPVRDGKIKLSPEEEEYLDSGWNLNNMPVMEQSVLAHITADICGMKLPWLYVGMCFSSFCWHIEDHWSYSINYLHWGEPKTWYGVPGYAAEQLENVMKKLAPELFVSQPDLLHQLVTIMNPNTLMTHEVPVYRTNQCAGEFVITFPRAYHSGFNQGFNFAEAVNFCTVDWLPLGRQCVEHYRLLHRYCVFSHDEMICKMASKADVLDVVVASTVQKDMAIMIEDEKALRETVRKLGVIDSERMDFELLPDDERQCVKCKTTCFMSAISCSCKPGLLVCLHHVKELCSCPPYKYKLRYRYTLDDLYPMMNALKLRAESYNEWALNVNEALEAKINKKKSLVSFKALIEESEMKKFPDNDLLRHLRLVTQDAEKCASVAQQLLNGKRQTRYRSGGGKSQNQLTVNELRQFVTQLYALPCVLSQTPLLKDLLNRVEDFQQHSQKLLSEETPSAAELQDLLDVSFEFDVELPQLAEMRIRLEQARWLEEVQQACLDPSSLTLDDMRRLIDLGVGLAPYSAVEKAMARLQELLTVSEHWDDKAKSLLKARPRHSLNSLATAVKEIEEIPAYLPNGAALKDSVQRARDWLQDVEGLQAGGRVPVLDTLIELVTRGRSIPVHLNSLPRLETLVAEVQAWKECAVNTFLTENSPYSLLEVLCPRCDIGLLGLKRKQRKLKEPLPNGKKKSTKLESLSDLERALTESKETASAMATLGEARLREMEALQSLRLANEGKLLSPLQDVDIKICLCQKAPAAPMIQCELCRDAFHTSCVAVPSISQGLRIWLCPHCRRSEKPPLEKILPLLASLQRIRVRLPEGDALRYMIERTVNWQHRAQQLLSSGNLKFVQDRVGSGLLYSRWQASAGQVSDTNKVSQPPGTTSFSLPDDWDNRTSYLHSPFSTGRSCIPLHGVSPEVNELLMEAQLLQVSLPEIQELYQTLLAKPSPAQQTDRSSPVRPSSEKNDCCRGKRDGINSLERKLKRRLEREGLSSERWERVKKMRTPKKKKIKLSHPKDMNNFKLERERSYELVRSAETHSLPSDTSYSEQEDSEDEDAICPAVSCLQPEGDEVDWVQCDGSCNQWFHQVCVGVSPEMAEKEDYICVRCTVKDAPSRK
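Compound dilutions met 200 nM (final) KDM5BΔAP for 10 min at room temperature before substrate addition. The substrate mix held 12.5 µM H3K4me3 with cofactors 25 µM α-ketoglutarate and 50 µM Fe²⁺. NADH signal gain over 30 min defined activity.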
IP6K1 inhibitor = inhibitors of human IP6K1; IP6K1 kinase, ADP-Glo luminescence, 2 h; active compounds read low; Q92551; activity change, % (series mostly up to about 58 µM); actives 0.81% (n = 140,000); in the data active = activity change below about -25%; also: % is scaled to controls: 0 for no effect and ±100 for the full control effect
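ADP-Glo luminescence measures ADP made by human IP6K1 during a 2 h RT reaction with ATP/IP6 (mix at 1.3 mM/130 uM); top library doses 57.5 and 19.1 uM final.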
* = called active by the depositor; i = inactive; u = inconclusive; x = no result given. Sampled rows, rich in hits. Any-hit rate of the full collection: about 2.7%.

SMILES	KDM5B inhibitor	IP6K1 inhibitor
COC(=O)C1c2c(OC)ccc3c2C(=CC(C)(C)CO3)CN1Cc1ccccc1 (stereo not given)	x	2.7
Cc1cccc(C(=O)Nc2c(-c3ccccc3)nc3cc(C)ccn23)c1	i	3.9
O=C(NCc1cccnc1)c1nc(-c2ccc(Cl)nc2)c2ccccn12	89.1µM*	-11.9
COc1ccccc1-c1cc2c(ccn2C)c(C(=O)NCc2c(C)cc(C)[nH]c2=O)n1	35.5µM*	7.0
COCCN1Cc2ccc(NCc3ccccc3)nc2C(C)(C(=O)Nc2ccc(F)cc2)C1 (stereo not given)	u	8.3
Cc1cc(C)c(CN2CCC(n3cc(C(C)(C)N)nn3)CC2)c(C)c1	i	15.1
CCOc1ccccc1CNC(=O)c1cc(C)nc2c(C)cccc12	i	x
COc1ccc(NC(=O)N2CCc3c(C(=O)Nc4ccc5c(c4)OCO5)cccc32)cc1	22.4µM*	-5.8
O=C(Nc1ccc(O)cc1)c1cc(=O)[nH]c2ccccc12	i	x
Cn1nc(C2CCNC2)c2c(C(=O)NC3CC3)cc(C3CC3)nc21 (stereo not given)	100µM*	-0.4
CN(C)c1ccc(C(=O)N[C@H]2C[C@@H](c3nc(-c4ccc5ccccc5c4)no3)N(C)C2)cc1	35.5µM*	8.8
CC[C@@H](Nc1ncnc2c1CN(C1CCNCC1)C(=O)CN2C)c1ccccc1	u	-1.9
COC(=O)COc1nc(C)c2c(c1C#N)CCCC2	i	x
Cc1ccnc(NCCNC(=O)C2CCC(=O)N(CC3CCCCC3)C2)c1 (stereo not given)	28.2µM*	-10.3
O=C(c1ccc(Cl)cc1)N1CCC(n2cc(-c3ccccn3)[nH]c2=O)CC1	44.7µM*	5.0
CCCCNC(=O)c1cc(NC(=O)CC)cc2nc(C)ccc12	25.1µM*	11.9
Cc1cn2nc(C(=O)NCc3ccc(Cl)cc3)cc2c(N(C)Cc2ccccc2)n1	14.1µM*	4.6
CN(Cc1cnn(C)c1)C(=O)c1cc(-c2ccccc2)nc2ccccc12	i	x
CC1(C(=O)NC2CCC2)CN(Cc2ccccc2)Cc2ccc(N3CCOCC3)nc21 (stereo not given)	35.5µM*	-4.7
COc1ccc(C(=O)N[C@H]2CO[C@H]3[C@@H]2OC[C@@H]3n2nnnc2Oc2ccc3c(c2)OCO3)cc1	35.5µM*	7.1
Cn1ncc2c(C(=O)NCc3ccc(C(F)(F)F)cc3)cc(-c3ccc(Cl)cc3Cl)nc21	x	9.3
O=C(Nc1cccc(Cl)c1)C1CCCCN1Cc1ccc(-c2cccs2)cc1 (stereo not given)	x	-13.0
CCCCn1c(=O)n(CC(C#N)CCC#N)c(=O)c2c1nc(CO)n2CCC (stereo not given)	i	x
COc1ccccc1CN1CCNc2cnc(OCc3cccnc3)cc2C1	u	-24.0
CCc1nc2c(c(-c3ccc(O)cc3)n1)CN(C(=O)C(C)(C)C)CC2	x	-0.3
SMILES	KDM5B inhibitor	IP6K1 inhibitor
Cc1ccc(C)c(-c2cc3c(=O)n(CCNC(=O)c4ccc5c(c4)OCO5)ccn3n2)c1	u	6.4
O=C(CCC1CCN(S(=O)(=O)c2ccccc2)CC1)Nc1ccccc1	x	1.2
O=C(NCc1ccc(F)cc1)C1CCCN(C(=O)NCc2ccccc2)C1 (stereo not given)	i	x
CN1CCC2(C1)CN(Cc1ccccc1)c1ccc(C(=O)NC3COC3)cc12 (stereo not given)	39.8µM*	11.0
O[C@H]1CC[C@@H](Cc2cc(-c3ccc(F)cc3)on2)O[C@@H]1CNCc1ccccn1	i	2.3
COc1ccccc1-c1cc2[nH]ccc2c(C(=O)NCc2c(C)cc(C)[nH]c2=O)n1	i	13.2
CN(C)C[C@@H]1CN(c2ncccn2)C[C@H]1NC(=O)COc1ccc(F)cc1	u	6.2
CCc1ccc(NC(=O)c2ccc3nc(C(C)C)oc3c2)cc1	i	-18.8
COCCNC(=O)C1(C)CN(Cc2ccccc2)Cc2ccc(N3CCOCC3)nc21 (stereo not given)	31.6µM*	7.6
COCCOc1cc(-c2noc([C@@H]3CCCN3C3CCN(C)CC3)n2)ccn1	i	17.9
COc1ccc(CC(=O)NCc2ccc3c(c2)CCN3C(=O)c2ccc(Cl)cc2)cc1	i	-11.5
CC1(c2ccccc2)CCCN(c2cncc(C(=O)N3CCOCC3)n2)C1 (stereo not given)	u	-13.8
O=C(Cc1n[nH]c(=O)c2ccccc12)NCC(=O)NC1CC1	i	x
COC1CCCN(C(=O)c2cc(-c3ccc(F)cc3)cc3ncn(C)c23)C1 (stereo not given)	u	8.0
O=C(Nc1ccc(Cl)cc1)N1CCN(c2nccc(Nc3ccccc3Cl)n2)CC1	x	5.4
C=C1CC[C@H]2[C@@](C)(CCC[C@@]2(C)C(=O)O)[C@@H]1CCC(C)CCO (stereo not given in full)	x	19.3
Cc1nc2ccc(C(=O)NC3CCN(Cc4ccccc4)CC3)cc2nc1C	i	x
C/C=C/C=C/C=C/C(=O)O[C@@H]1[C@@H](OC)C2=C(C(=O)N(C(CCC(=O)O)C(=O)O)C2)[C@@]2(C)CCCC(C)(C)[C@H]12 (stereo not given in full)	x	-16.5
COc1cccc(NC(=O)CCC2CCN(S(=O)(=O)c3ccccc3)CC2)c1	28.2µM*	22.8
OCc1ccc(CN2Cc3[nH]cnc3C[C@H]2c2nc(-c3ccc4ccccc4c3)no2)o1	u	4.9
CNC(=O)c1cccc(-c2cnc(Nc3ccc(N4CCOCC4)cc3)c3c2CCO3)c1	u	-18.6
Cc1nn2c(c1-c1ccccc1Oc1ccccc1)N(Cc1ccccc1O)CCC2	28.2µM*	15.2
Cn1nnnc1C1CCCN(C(=O)NC2CCCCC2)C1 (stereo not given)	i	-7.5
O=C(O)COCCN1CCN(C(c2ccccc2)c2ccc(Cl)cc2)CC1 (stereo not given)	x	9.6
Cc1cn2nc(-c3nc(C4CCCN(C(=O)Cc5cccc(F)c5)C4)no3)cc2c(=O)[nH]1 (stereo not given)	u	0.0
SMILES	KDM5B inhibitor	IP6K1 inhibitor
O=C(NCC1Cn2cccc2CN1Cc1cccnc1)Nc1ccccc1 (stereo not given)	u	4.9
O=C(Cn1ccn2nc(-c3ccc(F)cc3)c(CO)c2c1=O)Nc1cccc(C(F)(F)F)c1	22.4µM*	2.1
COc1ccc(-c2cc3c(ccn3C)c(C(=O)NCc3cccnc3)n2)cc1OC	35.5µM*	0.2
Cc1nn(-c2ccccc2)c2c1C(C1CC1)N(C1CN(C(=O)C3CCCC3)C1)C2=O (stereo not given)	x	10.2
Cc1c(-c2ccccc2)[nH]c2c(CNC(=O)CCn3cnnn3)cc(Cl)cc12	25.1µM*	-14.2
NC(=O)NO	x	24.1
CCNC(=O)C/C(C)=N/NC(=O)C(C)C	i	x
Cc1cc(CNC(=O)C2(C(N)=O)CC2)c2[nH]c(-c3ccccc3)c(C)c2c1	28.2µM*	22.8
CN1CCN(c2cc(=O)c3ccnc(-c4ccccc4F)c3o2)CC1	35.5µM*	-7.0
Cc1nn2c(c1-c1ccccc1-c1ccccc1)N(Cc1ccc(O)cc1)CCC2	28.2µM*	5.9
